Experimental data taken from PubChem BioAssay (Tox21).
Inconclusive results are not listed. A call without a number means that no potency is given here. Activity calls are given as the source filed them. Unless noted, calls follow the shape of the dose curve; as a rule, active = well fitted curve in the direction sought with a large enough effect in the repeat runs; inconclusive = weak or mixed curves; inactive = no such curve, though single readings can be large; an effect the other way counts as inactive or inconclusive.

Key:
[1] = biological target: Progesterone receptor (Homo sapiens) (UniProt P06401); assay: qHTS assay to identify small molecule antagonists of the progesterone receptor (PR) signaling pathway (AID 1346795; active = well fitted inhibition curve with a large enough effect in the signal ratio in the repeat runs, not every such curve was filed as active; the % refers to the signal ratio; also: potency is read from the fitted curve at half-maximal effect)
Chain of Progesterone receptor (Homo sapiens) (P06401 whole entry, looked up): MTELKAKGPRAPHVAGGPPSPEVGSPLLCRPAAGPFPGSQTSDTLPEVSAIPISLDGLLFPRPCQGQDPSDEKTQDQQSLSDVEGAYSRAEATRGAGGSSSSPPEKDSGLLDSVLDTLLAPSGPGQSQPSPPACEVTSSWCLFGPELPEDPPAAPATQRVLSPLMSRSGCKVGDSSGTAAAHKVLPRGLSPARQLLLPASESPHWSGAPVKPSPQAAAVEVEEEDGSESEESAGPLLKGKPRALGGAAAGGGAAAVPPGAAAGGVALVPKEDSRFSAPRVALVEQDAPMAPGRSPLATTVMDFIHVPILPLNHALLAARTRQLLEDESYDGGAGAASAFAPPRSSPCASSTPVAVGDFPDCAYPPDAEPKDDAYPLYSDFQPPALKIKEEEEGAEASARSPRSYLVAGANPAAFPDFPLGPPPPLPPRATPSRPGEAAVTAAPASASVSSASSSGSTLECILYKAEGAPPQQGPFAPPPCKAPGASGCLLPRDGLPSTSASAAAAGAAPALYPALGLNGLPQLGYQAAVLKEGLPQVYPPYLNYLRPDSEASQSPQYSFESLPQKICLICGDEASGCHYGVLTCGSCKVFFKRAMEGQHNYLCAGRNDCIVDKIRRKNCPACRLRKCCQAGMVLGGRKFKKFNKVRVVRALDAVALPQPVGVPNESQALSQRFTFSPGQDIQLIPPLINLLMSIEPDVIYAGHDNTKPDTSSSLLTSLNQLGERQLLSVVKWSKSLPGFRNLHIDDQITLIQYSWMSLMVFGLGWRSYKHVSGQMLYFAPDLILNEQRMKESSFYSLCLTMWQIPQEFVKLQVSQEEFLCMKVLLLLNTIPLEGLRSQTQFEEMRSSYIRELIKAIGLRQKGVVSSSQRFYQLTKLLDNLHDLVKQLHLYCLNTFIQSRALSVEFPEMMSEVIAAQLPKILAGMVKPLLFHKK
Summary of the method: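 HEK293T PR-UAS-bla reporter cells in charcoal-stripped serum (2%) received compound after a 6 hr settling period, followed by R5020 agonist at 1 nM final; 16 hr incubation preceded the FRET substrate step and fluorescence measurement.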

[2] = qHTS assay to identify small molecule antagonists of the progesterone receptor (PR) signaling pathway - cell viability counter screen (AID 1346798); also: series mostly up to about 92 µM; nearly all actives have a fitted effect of over 50% in size
Summary of the method: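 Same-well multiplex: after 16 hr at 37C with compound and R5020 stimulation, HEK293T cells carrying a UAS-bla reporter received LiveBLAzer substrate (2 hr RT), then CellTiter-Glo (30 min RT) for luminescent viability.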

[3] = qHTS assay to identify small molecule antagonists of the TGF-beta/Smad signaling pathway - cell viability counter screen (AID 1346824); also: nearly all actives have a fitted effect of over 50% in size
Summary of the method: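 SBE-bla HEK 293T cells, incubated overnight, then compound plus 0.25 ng/mL TGF-beta1 (stock added) for 5 hr at 37 C. Viability was read in the same wells by CellTiter-Glo luminescence after 30 min at room temperature.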

[4] = qHTS assay to identify small molecule agonists of the TGF-beta/Smad signaling pathway - cell viability counter screen (AID 1346829); also: top concentration of the series differs between compounds; nearly all actives have a fitted effect of over 45% in size
Summary of the method: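 Same-well cytotoxicity: CellTiter-Glo added after the 2 hr room-temperature beta-lactamase substrate step, luminescence measured 30 min later; cells had 5 hr of compound at 37 C.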

[5] = qHTS assay to identify small molecule agonists of the TGF-beta/Smad signaling pathway (AID 1346859; active = well fitted activation curve with a large enough effect in the signal ratio in the repeat runs, not every such curve was filed as active; the % refers to the signal ratio; also: series mostly up to about 77 µM)
Summary of the method: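 Smad-responsive beta-lactamase reporter cells (HEK 293T) received compounds from DMSO stocks after overnight attachment, were incubated 5 hr, then treated 2 hr with FRET substrate before dual-emission fluorescence measurement (405 nm excitation).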

[6] = biological target: Thyrotropin-releasing hormone receptor (Homo sapiens) (UniProt P34981); assay: qHTS assay to identify small molecule antagonists of the thyrotropin-releasing hormone receptor (TRHR) signaling pathway (AID 1346877; active = well fitted inhibition curve with a large enough effect in the repeat runs, not every such curve was filed as active; also: series mostly up to about 51 µM)
Chain of Thyrotropin-releasing hormone receptor (Homo sapiens) (P34981 whole entry, looked up): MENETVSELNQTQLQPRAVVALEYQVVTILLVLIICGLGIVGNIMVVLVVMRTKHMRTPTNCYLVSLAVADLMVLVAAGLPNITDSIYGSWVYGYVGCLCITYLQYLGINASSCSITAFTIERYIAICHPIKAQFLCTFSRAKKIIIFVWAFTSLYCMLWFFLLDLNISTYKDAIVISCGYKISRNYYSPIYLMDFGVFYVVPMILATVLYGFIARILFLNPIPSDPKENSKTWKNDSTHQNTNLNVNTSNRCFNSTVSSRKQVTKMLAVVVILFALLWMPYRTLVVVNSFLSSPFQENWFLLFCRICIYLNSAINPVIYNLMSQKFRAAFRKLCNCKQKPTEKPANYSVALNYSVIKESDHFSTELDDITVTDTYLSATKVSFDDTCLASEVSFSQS
Summary of the method: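 TRHR-expressing HEK293 cells were seeded, cultured 18 h at 37 °C, then loaded with calcium dye for 2 h. Compounds were pre-incubated 5 min at room temperature before 1 nM TRH (final) was added, and kinetic fluorescence was recorded for 3 min.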

[7] = biological target: Thyrotropin-releasing hormone receptor (Homo sapiens) (UniProt P34981); assay: qHTS assay to identify small molecule agonists of the thyrotropin-releasing hormone receptor (TRHR) signaling pathway (AID 1346891; calls by dose curve; also: series mostly up to about 58 µM)
Summary of the method: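 Agonist-mode calcium mobilisation screen: TRHR-transfected HEK293 cells cultured overnight (18 h), dye-loaded for 2 h at 37 °C, exposed to compounds, and monitored by fluorescence for 3 min.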

[8] = Human pregnane X receptor (PXR) small molecule agonists, qHTS cell viability counter screen (AID 1346977); also: nearly all actives have a fitted effect of over 50% in size; also: potency is read from the fitted curve at half-maximal effect
Summary of the method: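 Measures live-cell protease fluorescence (CellTiter-Fluor) in PXR-Luc HepG2 cells treated 24hr with compounds at 37C. Cells had 5hr to attach before pin transfer of DMSO solutions.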

[9] = Caspase-3/7 induction in HepG2 cells by small molecules, qHTS assay (AID 1346978); also: nearly all actives have a fitted effect of over 15% in size
Summary of the method: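 Wild-type HepG2 cells, 2,000/well, settled 5 hr at 37 C and 5% CO2, then compound-treated for 17 hr; caspase-3/7 activity read by luminescent Caspase-Glo 3/7 after 30 min at room temperature.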

[10] = qHTS assay to identify small molecule agonists of the progesterone receptor (PR) signaling pathway - cell viability counter screen (AID 1346799; calls by dose curve; also: nearly all actives have a fitted effect of over 45% in size)
Summary of the method: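 Counter screen for cytotoxicity: compound-treated PR-UAS-bla HEK293T cells (16 hr, 37C, 5% CO2) were assayed with CellTiter-Glo, luminescence measured after 30 min at room temperature.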

SMILES	Potency [1]	Potency [2]	Potency [3]	Potency [4]	Potency [5]	Potency [6]	outcome [7]	Potency [8]	Potency [9]	Potency [10]
COC(=O)C1=C(C)NC(C)=C(C(=O)OCCN2CCN(C(c3ccccc3)c3ccccc3)CC2)C1c1cccc([N+](=O)[O-])c1 (configuration not stated)	inactive	inactive	inactive	inactive	inactive	inactive	inactive			
[Cl][Pt-2]([Cl])([Cl])[Cl]	inactive	inactive		inactive	inactive		inactive	inactive	inactive	
Cc1cc(=O)oc2cc(O)cc(O)c12	inactive	inactive	inactive	inactive		inactive	inactive	inactive		
CCOc1ccc2ccccc2c1C(=O)N[C@@H]1C(=O)N2[C@@H]1SC(C)(C)[C@@H]2C(=O)O	inactive	inactive		inactive		inactive	inactive	inactive	inactive	inactive
Nc1nc2c(ncn2COCCO)c(=O)[nH]1	inactive	inactive		inactive				inactive		inactive
CC(C)=CCNc1ncnc2c1ncn2[C@@H]1O[C@H](CO)[C@@H](O)[C@H]1O	inactive	inactive			inactive	inactive	inactive	13.3 µM (active)		
C=CC(C)(CCC=C(C)C)OC=O (configuration not stated)	inactive	inactive		inactive	inactive			inactive	inactive	inactive
C1CCC(SSC2CCCCC2)CC1	inactive	inactive		inactive	inactive			inactive	inactive	
C[Si](Cl)(c1ccccc1)c1ccccc1	29.9 µM (active)	inactive		inactive	inactive			inactive		
CCCCCc1ccc(Cl)cc1	inactive		inactive	inactive	inactive	inactive	inactive	inactive	inactive	inactive
CC(C)(C)C1CCC(=O)CC1	inactive		inactive	inactive	inactive	inactive	inactive	inactive		inactive
OC/C=C/CO	inactive	inactive	inactive	inactive	inactive		inactive	inactive	inactive	
O=[N+]([O-])c1ccc(F)c(Cl)c1	inactive	inactive	inactive	inactive	inactive	inactive	inactive	inactive	inactive	
CCC(COC(=O)CCS)(COC(=O)CCS)COC(=O)CCS	inactive		inactive	inactive	inactive	inactive	inactive	inactive	inactive	
CCCCC(CC)CN1CN(CC(CC)CCCC)CC(C)(N)C1 (configuration not stated)	inactive		inactive	inactive	inactive		inactive	inactive	inactive	
Cc1cc(-n2nc3ccc(Cl)cc3n2)c(O)c(C(C)(C)C)c1	inactive		inactive	inactive	inactive			inactive	inactive	inactive
CCC(C)[O-].CCC(C)[O-].CCOC(=O)/C=C(/C)[O-].[Al+3]	inactive		inactive	inactive	inactive			inactive	inactive	inactive
CC(=O)OCC=C(C)C	inactive		inactive	inactive	inactive			inactive		inactive
